The text below walks through data of PubChem BioAssay AID686978 (National Center for Advancing Translational Sciences (NCATS), 2013).

Hit rate of the full screen: of about 420,000 compounds, about 64,000 (15%) were called active. Another 27% or so got no clear call; they are omitted. Calls follow the shape of the dose curve; as a rule, active = well fitted inhibition curve with a large enough effect; inconclusive = small, poorly fitted or top-dose-only effect; inactive = flat fitted curve, though single readings scatter. The list is a sample of the results. Where a call stands in place of a potency, no number is given.
Potency is read from the fitted curve at half-maximal effect.

A short description of this experiment: qHTS for Inhibitors of human tyrosyl-DNA phosphodiesterase 1 (TDP1): qHTS in cells in absence of CPT. Also: nearly all actives have a fitted effect of over 55% in size. Particulars: DT40 Tdp1-/- hTDP1 cells, no CPT, ATP luminescence, 48 h; activity change, negative = growth inhibition: at 46.2 µM (top of the series). Summed up:
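A cellular qHTS used chicken DT40 cells lacking endogenous Tdp1 but carrying stably transfected human TDP1. Compounds were applied without camptothecin, and cell growth kinetics were judged by ATP-dependent luminescence after ≥48 hr.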
In general terms: In qHTS, concentration-response curves come from the screen itself.
As for `COc1ccc(C(=O)NCC2CCCCC2)cc1S(=O)(=O)N1CCCC1`, the Potency result was “inactive”.

As to `CC(C)CCN1NC2(CCC(C)CC2)NC1=S` (stereo not drawn), the Potency entry is “inactive”.

On to `CCCCn1c(N)c(N(CCOC)C(=O)c2cccc(S(=O)(=O)N3CCCCC3)c2)c(=O)[nH]c1=O`, for which the Potency result was “inactive”.

For the molecule `CC(=O)OCC(C)n1c(=O)c2ccccc2n1C(C)=O` (stereo not drawn), the Potency result was “inactive”.

With `O=c1c2c(nc3nc[nH]n13)CCC2`, the Potency entry is “inactive”.

For the molecule `O=C(O)c1ccc2c3c(cccc13)C(=O)N(OS(=O)(=O)c1ccccc1)C2=O`, the Potency entry is “inactive”.

As for `CCOc1ccc(Br)cc1S(=O)(=O)Nc1ccc(S(=O)(=O)Nc2cc(C)on2)cc1`, the Potency entry is “inactive”.

For the molecule `CCCc1nnc(NC(=O)CCC(=O)NC2CC2)s1`, the Potency entry is “inactive”.

Consider `N#Cc1cccc(NC(=O)CCC2CCCC2)c1`, for which the Potency result was “inactive”.

Regarding `CC(=O)c1nn(-c2ccc(OC(F)(F)F)cc2)nc1Nc1ccccc1`, the Potency entry was “inactive”.

Regarding `Cn1c(=O)c2c(SCC(=O)NCC3CCCO3)nc(CC(C)(C)C)nc2n(C)c1=O` (stereo not drawn), the Potency entry was “inactive”.

For the molecule `CC1(C)CC(=O)C(N=Nc2ccc(S(=O)(=O)N3CCCCCC3)cc2)=C(O)C1`, the Potency result is “inactive”.

`O=C(O)CC12CC3CC(C1)CC(n1ncc(NCc4ccc(F)cc4)c(Cl)c1=O)(C3)C2`: the Potency entry is “inactive”.

Take `O=C(Nc1cccnc1Cl)c1cc(-c2cccc(Cl)c2)on1`: the Potency entry is “inactive”.

Regarding `CC(Sc1nc2c([nH]c3ccccc32)c(=O)n1C)c1ccccc1` (stereo not drawn), the Potency is 18.4 µM (active).

Turning to `CCOC(=O)c1c(C2CC2)csc1NC(=O)CSCc1c(C)noc1C`, the Potency entry is “inactive”.

Regarding `CN(C)c1ccnc(Nc2ccc(F)cc2)c1C#N`, the Potency entry was “inactive”.

Turning to `Cc1ccc(S(=O)(=O)Nc2ccc3ncccc3c2)cc1`, the Potency was 9.2 µM (active).

As to `CN(CCOc1ccc(CC2SC(=O)NC2=O)cc1)c1ccccn1` (stereo not drawn), the Potency result was “inactive”.

Consider `CCN(CC)c1nc(-c2ccccc2)cc(C(F)(F)F)c1C#N`, for which the Potency entry was “inactive”.

In the case of `Cc1csc(SCC(=O)Nc2sccc2C#N)n1`, the Potency entry is “inactive”.

For `O=c1cc(-c2ccccc2)[nH]c2cc(F)ccc12`, the Potency is 1.03 µM (active).

Take `COc1ccc(OC)c(S(=O)(=O)n2c([N+](=O)[O-])cnc2C)c1`: the Potency result is “inactive”.

Regarding `Cc1cccc(N=C2NC(=O)/C(=C/c3cn(C)c4ccccc34)S2)c1`, the Potency is 16.4 µM (active).

As to `Cc1ccc(CSCC(=O)N(C)CC(=O)Nc2cccc(F)c2)cc1`, the Potency result was “inactive”.

On to `COc1ccc([C@H]2N[C@]3(CCCN(Cc4ccco4)C3=O)[C@H]3C(=O)N(C)C(=O)[C@@H]23)cc1`, for which the Potency result was “inactive”.

In the case of `COc1ccc(Cn2ccc3nc(C)c(C(=O)Nc4ccc(C)c(F)c4)cc3c2=O)cc1`, the Potency result is “inactive”.

On to `Cc1ccc(CNC(=O)COc2ccc3c(c2)CCC3)cc1`, for which the Potency entry was “inactive”.

Turning to `Cc1cccc(N2O[C@H]3C=CC2CCCC3)n1`, the Potency entry is “inactive”.

As for `CN(CCOc1ccccc1)Cc1nc2cc(Cl)ccc2c(=O)[nH]1`, the Potency result is “inactive”.

With `CC1CN(C(=O)CCC(=O)NCCCN2CCC(Cc3ccccc3)CC2)c2cc(Cl)ccc2O1` (stereo not drawn), the Potency was 18.4 µM (active).

Regarding `CCOC(=O)CN1C(C(=O)c2ccccc2)=C(OC(=O)C(C)(C)C)c2ccccc2S1(=O)=O`, the Potency is 14.6 µM (active).

`N#CC1(Nc2ccc(-c3ccc(Cl)cc3)cc2)CCCC1`: the Potency entry is “inactive”.

`COCCN(C(=O)c1ccccc1F)c1c(N)n(Cc2ccccc2)c(=O)[nH]c1=O`: the Potency result is “inactive”.

Turning to `Cc1cc(S(=O)(=O)Nc2ccc(C(=O)NCC(c3ccco3)N3CCCC3)cc2)ccc1F` (stereo not drawn), the Potency result was “inactive”.

In the case of `Cc1cnc(-n2ncc(C(=O)N3CCN(C(C)C)CC3)c2-c2ccco2)nc1-c1ccc(F)cc1`, the Potency entry was “inactive”.

In the case of `CCc1ccc(NC(=O)COC(=O)c2cccs2)cc1`, the Potency result was “inactive”.

In the case of `Nc1cccnc1Sc1ccccc1`, the Potency result is “inactive”.

With `O=C(c1ccc2c(c1)OCCO2)C1CCN(S(=O)(=O)c2cccc(F)c2)CC1`, the Potency result was “inactive”.

As for `COc1ccccc1CNc1nccn(-c2ccc(F)cc2)c1=O`, the Potency result is “inactive”.

Consider `O=[N+]([O-])c1cc(C(F)(F)F)ccc1NN=C1CCCC1`, for which the Potency entry is “inactive”.

Turning to `O=C1C(=O)N(CCN2CCOCC2)C(c2cccc(Cl)c2)/C1=C(/O)c1ccc2c(c1)OCO2` (stereo not drawn), the Potency result is “inactive”.

Turning to `O=C(CN(C(=O)c1csnn1)c1cccc(F)c1)NCc1ccc(F)cc1`, the Potency result is “inactive”.

On to `COc1cccc(CCNC(=O)COc2cccc3c2OC(C)(C)C3)c1`, for which the Potency result was “inactive”.

With `COc1ccc(Cc2nnc(N/N=C/c3ccccc3O)[nH]c2=O)cc1OC`, the Potency is 0.0206 µM (active).

As to `C=CCn1c2c(c3ccccc31)CCC2`, the Potency result was “inactive”.

As for `CCOC(=O)c1[nH]c2c(c1C)C(=O)CC(c1ccc(N(C)C)cc1)C2` (stereo not drawn), the Potency is 13 µM (active).

In the case of `O=C(NCc1cccnc1)c1cn(-c2ccccc2)nc1-c1cccs1`, the Potency result is “inactive”.

As to `CC(C)CN1C(=O)CN(S(C)(=O)=O)CC1(C)C(=O)NCc1ccccc1` (stereo not drawn), the Potency entry was “inactive”.

Turning to `O=C(Nc1ccc(Br)cn1)c1ccc([N+](=O)[O-])o1`, the Potency is 5.17 µM (active).

As for `CSCCC(NC(=O)COc1ccccc1)C(=O)OCCOc1ccc(F)cc1` (stereo not drawn), the Potency result is “inactive”.

On to `OCCN1CCOCCOCCN(CCO)CCN(CCO)CC1`, for which the Potency result was “inactive”.

Consider `COc1cccc2cc(C(C)N(CCCN3CCOCC3)C(=O)Nc3ccc(Cl)cc3)oc12` (stereo not drawn), for which the Potency is 23.1 µM (active).

With `O=C(c1ccc(CN2CCOCC2)cc1)N1CCN(c2ccccc2F)CC1`, the Potency result is “inactive”.

As for `COC(=O)c1ccc(COC(=O)CNC(=O)c2cccc(OC)c2)o1`, the Potency entry was “inactive”.

Regarding `CCCNC(=O)C1(C)CCN(C(=O)c2ccccc2OC(F)(F)F)C1` (stereo not drawn), the Potency result is “inactive”.

With `Cn1c(=O)c(C(=O)O)nn(-c2ccccc2)c1=O`, the Potency is 16.4 µM (active).

Take `Cc1nnc(SCc2cc(=O)c3cc(F)ccc3[nH]2)n1C`: the Potency result was “inactive”.

`Cc1cccc(OCc2nnc(SCn3nnc4ccccc4c3=O)o2)c1`: the Potency entry was “inactive”.

Turning to `COc1ncnc2sc3c(c12)CCCC3`, the Potency entry is “inactive”.

As for `CCN1CCN(CCNC(=O)c2ccc3c(c2)NC(=O)/C(=C\c2cccc(Cl)c2)S3)CC1`, the Potency is 16.4 µM (active).

For the molecule `Cc1ccc(NC(=O)C(C)OC(=O)Cc2c[nH]c3ccccc23)cc1S(=O)(=O)N1CCOCC1` (stereo not drawn), the Potency result is “inactive”.

Regarding `CC1CCCN(C(C(=O)Nc2ccc(C(C)C)cc2)c2ccc3c(c2)OCO3)C1` (stereo not drawn), the Potency was 18.4 µM (active).

As to `O=C(CCN1CCCCC1)N=Nc1c(O)[nH]c2ccccc12`, the Potency is 23.1 µM (active).

In the case of `O=C(CSc1nncs1)NC1CCCc2ccccc21` (stereo not drawn), the Potency entry is “inactive”.

Turning to `Cc1ccc2nc3c(cc(C(=O)NC4CCCCC4)c(=N)n3C(C)C)c(=O)n2c1`, the Potency entry was “inactive”.

As for `COc1ccc(CCNC(=O)NS(=O)(=O)c2ccc(C)cc2)cc1OC`, the Potency result is “inactive”.

In the case of `O=C1NC[C@@H](Cc2ccc(O)cc2)N(CCc2cccc(F)c2)C1=O`, the Potency entry was “inactive”.

As to `O=C1CN(C(=O)c2ccccc2F)C(c2ccc(F)cc2)c2cc(F)ccc2N1` (stereo not drawn), the Potency result is “inactive”.

For `COc1ccc(CN2C(=O)C(NC(=O)c3cccc(C)c3)(C(F)(F)F)N=C2c2ccccc2)cc1` (stereo not drawn), the Potency was 20.6 µM (active).

As to `Cc1cc(C)nc(SCC(=O)c2ccc(Cl)cc2)n1`, the Potency entry was “inactive”.

Regarding `N/C(=N\OC(=O)CCCC(=O)O)c1ncc(C(F)(F)F)cc1Cl`, the Potency entry was “inactive”.

As to `Cc1cccnc1NC(=O)c1cccc(S(=O)(=O)N2CCN(c3ccc(F)cc3)CC2)c1`, the Potency is 16.4 µM (active).

As to `CCOc1cc(/C=N/Nc2cc(C)nc3ccc(C)cc23)ccc1O`, the Potency was 25.9 µM (active).

For the molecule `CCC(c1nnnn1Cc1ccco1)N(CCc1ccccc1)Cc1cc2cccc(C)c2[nH]c1=O` (stereo not drawn), the Potency is 29.1 µM (active).

In the case of `CC(C)N1C(=O)c2ccccc2NC(=O)C1C(=O)NCc1cccs1` (stereo not drawn), the Potency result was “inactive”.

Regarding `Cn1c(NN)nc2sc3c(c2c1=O)CCC3`, the Potency was 29.1 µM (active).

With `Cc1c(OC(C)C(=O)NCC2CCC(C(=O)O)CC2)ccc2c1oc(=O)c1ccccc12` (stereo not drawn), the Potency result is “inactive”.

As to `CC(=O)NC(CC(=O)Nc1ccc(S(=O)(=O)N2CCOCC2)cc1)c1ccccc1` (stereo not drawn), the Potency result is “inactive”.

Take `CCC1=Nc2cc(C(=O)NCC(C)c3ccccc3)ccc2Sc2ccc(C)cc21` (stereo not drawn): the Potency is 23.1 µM (active).

Take `CCN(C(=O)COC(=O)/C=C/c1nc2ccccc2s1)C1CCS(=O)(=O)C1` (stereo not drawn): the Potency result was “inactive”.

Regarding `O=C(CNc1ccc(F)cc1F)NC(=O)NCc1ccco1`, the Potency result was “inactive”.

Consider `CC(C)(C)CC(C)(C)NCC(O)COCCOc1ccc(Br)cc1` (stereo not drawn), for which the Potency is 2.31 µM (active).

For `c1ccc2c(c1)C(=NC1CCCCC1)NC2=NC1CCCCC1`, the Potency was 14.6 µM (active).

Turning to `COC(=O)c1c(C)cc(O)c(C)c1O`, the Potency result was “inactive”.

As to `COc1ccc(Cl)cc1NC(=O)CN(C)C(=O)c1cc2ccccc2cc1OC`, the Potency was 18.4 µM (active).

Regarding `COC(=O)CN1C(=O)N/C(=C/c2ccc(OC)c(C)c2OC)C1=O`, the Potency entry is “inactive”.

For the molecule `Cc1ccc(S(=O)(=O)NNC(=S)NC(C)(C)C)cc1`, the Potency result was “inactive”.

`N#CNC1=NCN(CCc2ccccc2)CN1`: the Potency entry is “inactive”.

In the case of `O=C(NC(C(=O)NCCN1CCOCC1)C12CC3CC(CC(C3)C1)C2)C1CCCCC1` (stereo not drawn), the Potency entry was “inactive”.

`CNC[C@H]1Oc2c(NC(=O)C3CCCCC3)cccc2C(=O)N([C@H](C)CO)C[C@@H]1C`: the Potency entry is “inactive”.

Turning to `Cc1nc(-c2ccc(Cl)cc2)sc1C1(C)CC(c2ccc(Br)cc2)=NO1` (stereo not drawn), the Potency entry is “inactive”.

As for `COc1cccc(OC)c1C(=O)N1CCN(Cc2ccccc2F)CC1`, the Potency result was “inactive”.

Consider `O=S(=O)(c1ccc(Br)cc1)c1nnn2c1nc(NC1CCCCCC1)c1sccc12`, for which the Potency result was “inactive”.

For the molecule `O=C(NCc1cccnc1)c1ccc(CS(=O)(=O)c2ccc(Br)cc2)o1`, the Potency was 14.6 µM (active).

Consider `CC1(C)CC(=O)C=C(NCCN2CCNCC2)C1`, for which the Potency result was “inactive”.

On to `CCOC(=O)c1cnc(-n2nc(C)cc2C)nc1-n1nc(C)cc1C`, for which the Potency entry is “inactive”.

As to `O=C(CN1C(=O)CSC1=O)N1CCCC(Nc2ccc(F)cc2)C1` (stereo not drawn), the Potency result is “inactive”.
